# Hit rate of the full screen: of about 400,000 compounds, about 2,100 (0.53%) were called active. Roughly 14% stayed inconclusive and do not appear here. The rule behind the calls is not given here. For the sample, actives were picked, then their nearest neighbours and some compounds at random.
# Target: Ataxin-2 (Homo sapiens) (UniProt Q99700)
# Assay: qHTS for Inhibitors of ATXN expression.
# Assay type: functional
# Chain of Ataxin-2 (Homo sapiens) (Q99700 whole entry): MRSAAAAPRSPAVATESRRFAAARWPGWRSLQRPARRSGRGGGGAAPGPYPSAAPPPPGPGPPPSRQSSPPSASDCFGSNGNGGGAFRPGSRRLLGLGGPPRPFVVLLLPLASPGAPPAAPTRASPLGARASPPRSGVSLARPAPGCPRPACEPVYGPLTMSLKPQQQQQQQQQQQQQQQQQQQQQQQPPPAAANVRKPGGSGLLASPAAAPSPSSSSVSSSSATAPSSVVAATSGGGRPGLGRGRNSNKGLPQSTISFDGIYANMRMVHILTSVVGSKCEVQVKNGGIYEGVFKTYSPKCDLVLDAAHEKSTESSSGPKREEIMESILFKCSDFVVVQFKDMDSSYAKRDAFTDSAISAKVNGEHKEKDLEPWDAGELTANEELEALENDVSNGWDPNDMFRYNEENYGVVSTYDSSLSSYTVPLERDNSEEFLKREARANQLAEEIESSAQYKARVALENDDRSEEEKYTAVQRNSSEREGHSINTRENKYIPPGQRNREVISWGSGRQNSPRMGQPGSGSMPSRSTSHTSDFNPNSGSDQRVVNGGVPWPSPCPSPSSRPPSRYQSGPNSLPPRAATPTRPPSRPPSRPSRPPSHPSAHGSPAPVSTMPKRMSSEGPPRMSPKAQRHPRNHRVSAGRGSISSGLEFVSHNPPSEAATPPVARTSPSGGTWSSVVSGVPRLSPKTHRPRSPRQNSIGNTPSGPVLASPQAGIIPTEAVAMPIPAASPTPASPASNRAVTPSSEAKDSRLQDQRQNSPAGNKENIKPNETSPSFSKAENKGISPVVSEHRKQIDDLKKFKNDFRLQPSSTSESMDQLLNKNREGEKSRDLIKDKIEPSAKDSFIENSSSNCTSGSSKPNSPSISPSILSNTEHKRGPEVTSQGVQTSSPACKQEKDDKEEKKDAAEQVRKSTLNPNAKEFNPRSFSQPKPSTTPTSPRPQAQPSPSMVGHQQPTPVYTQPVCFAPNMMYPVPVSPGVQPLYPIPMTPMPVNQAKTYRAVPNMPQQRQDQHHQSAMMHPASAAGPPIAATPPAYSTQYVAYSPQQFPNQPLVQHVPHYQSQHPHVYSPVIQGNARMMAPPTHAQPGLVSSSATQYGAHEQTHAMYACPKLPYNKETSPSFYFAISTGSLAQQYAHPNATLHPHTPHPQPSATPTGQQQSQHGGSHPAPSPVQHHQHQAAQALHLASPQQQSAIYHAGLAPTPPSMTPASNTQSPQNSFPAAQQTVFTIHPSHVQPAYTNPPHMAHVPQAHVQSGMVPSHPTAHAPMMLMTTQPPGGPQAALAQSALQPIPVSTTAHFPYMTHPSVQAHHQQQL
row,Structure (SMILES),Potency
1,COCC(C)n1c(SCc2ccc(C(=O)OC)cc2)nc2ccccc2c1=O (stereo not drawn),inactive
2,COc1cccc(C2NC(=O)CCC2[N+](=O)[O-])c1 (stereo not drawn),inactive
3,Cn1c(-c2c(N)n(-c3ccccc3)c3nc4ccccc4nc23)nc2ccccc21,inactive
4,Cc1nc(C/C(=N\N)c2ccc(O)cc2O)cs1,inactive
5,O=C(C=Cc1ccccn1)c1ccccc1,35.5 µM (active)
6,CCCCc1c(-c2ccccc2OC)ncn1C1CCCC1,22.4 µM (active)
7,CC(C)(C)OC(=O)N1CCCN(C(=O)Nc2cccc(Cl)c2)CC1,inactive
8,O=C1OCCN1C(=O)[C@H]1[C@H](c2ccc(F)cc2)C(c2ccc(F)cc2)=NN1c1ccccc1,inactive
9,NNC(=O)c1oc2nc(-c3ccccc3)cc(-c3ccccc3)c2c1N,inactive
10,Cc1cccc2nc(CSc3nc4nncc-4c(O)n3-c3cccc(Cl)c3)cc(=O)n12,35.5 µM (active)
11,COc1ccc(C(=O)COC(=O)c2sc(C)nc2C)cc1OC,inactive
12,CCN(CC)CCNC(=O)C(Cl)=C1C(Cl)=C(Cl)C(Cl)=C1Cl,44.7 µM (active)
13,CCCOc1ccc(-c2c(=O)n(OCC(=O)OCC)c3ccccc3[n+]2[O-])cc1,inactive
14,COC1=C(c2ccccc2)C(=O)c2ccccc2C1=O,inactive
15,COCCn1c(N)c(C(=O)NCC2CCCO2)c2nc3ccccc3nc21 (stereo not drawn),inactive
16,Cc1cccc(N=C(S)N2CCC(C(N)=O)(N3CCCCC3)CC2)c1C,inactive
17,CC(=O)Oc1ccc2cc(-c3cccnc3)c(=O)oc2c1,inactive
18,OC(c1cc(C(F)(F)F)nc2c(C(F)(F)F)cccc12)C1CCCCN1 (stereo not drawn),20 µM (active)
19,CN(C)Cc1c(O)ccc2c3c(c(=O)oc12)CCCCC3,inactive
20,Cc1ccc(Sc2ncccc2C(=O)N(C)Cc2cccs2)c(C)c1,inactive
21,O=[N+]([O-])c1cc(S(=O)(=O)N2CCCCCC2)ccc1Cl,42.3 µM (active)
22,O=C(N/N=C/c1sc(=O)n(Cc2ccc(Br)cc2)c1Cl)c1ccco1,20 µM (active)
23,COc1ccc(C(=O)/C=C/Nc2ccc(S(=O)(=O)Nc3cc(OC)nc(OC)n3)cc2)c(OC)c1,inactive

row,Structure (SMILES),Potency
1,COc1ccc(N2C(=O)CC(NNc3ncc(Cl)cc3Cl)C2=O)cc1 (stereo not drawn),inactive
2,COc1ccc([N+](=O)[O-])cc1NC(=O)CC(c1ccccc1)c1ccccc1,inactive
3,O=C(NCCc1cccc(Cl)c1)c1ccc(OC2CCN(Cc3ccccn3)CC2)cc1,35.5 µM (active)
4,Sc1nnc(-c2ccco2)n1-c1ccc(Br)cc1,inactive
5,CC(C)C[C@@H](CN1CCC[C@H]1CN1C(=O)C(=O)NC[C@@H]1Cc1ccccc1)N1C[C@H](Cc2ccccc2)N(CC2CCCCC2)C(=O)C1=O,35.5 µM (active)
6,O=C(Nc1ccc2nc3n(c(=O)c2c1)CCCCC3)c1c(F)ccc([N+](=O)[O-])c1F,8.91 µM (active)
7,COCCn1c(SC2CCCCC2=O)nnc1-c1ccncc1 (stereo not drawn),inactive
8,Cc1cc2nn(-c3ccc(Cl)cc3)nc2cc1N,inactive
9,CCCCOc1ccc(N(CC(=O)NCc2ccco2)C(=O)CCC(=O)Nc2nccs2)cc1,inactive
10,CCCN(CC(=O)Nc1ccc(F)c(F)c1F)C(=O)Cc1ccc(OC)c(S(=O)(=O)N2CCOCC2)c1,inactive
11,COc1ccccc1N(C(C)=O)C1=C(Cl)C(=O)c2ccccc2C1=O,inactive
12,COCCCn1/c(=N/C(=O)c2ccncc2)c(C#N)cc2c(=O)n3cccc(C)c3nc21,inactive
13,N=c1c2c(-c3ccccc3)c(-c3ccccc3)n(Cc3ccccc3)c2ncn1CCCn1ccnc1,35.5 µM (active)
14,COc1cc2c3nnc(-c4ccc(F)cc4)c-3cn(Cc3cccc(F)c3)c2cc1OC,inactive
15,COCc1cc(C)nc2oc(C(=O)c3ccccc3)c(N)c12,inactive
16,COc1ccc(-c2cc(-c3nnc(COC(=O)c4ccncc4)o3)c3ccccc3n2)cc1OC,inactive
17,CCOc1ccccc1NC(=O)C1CCC(CNc2c(N3CCCCC3)c(=O)c2=O)CC1 (stereo not drawn),inactive
18,CCc1ccc(S(=O)(=O)N2CCN(Cc3ccco3)CC2)cc1,inactive
19,CSc1nc(N2CCOCC2)nc2ccc(C)cc12,inactive
20,OC(c1cccc(Cl)c1)c1nc(-c2ccc(Oc3ccccc3)cc2)c[nH]1 (stereo not drawn),39.8 µM (active)
21,COCC(=O)Nc1nc2n(n1)C(c1ccccc1)CC(c1ccc(OC)cc1)N2 (stereo not drawn),inactive
22,Cc1ccc(Cl)c(NC(=O)COC(=O)c2ccccc2C(=O)c2ccc(Cl)c([N+](=O)[O-])c2)c1Cl,20 µM (active)
23,CC1CSc2n1c(-c1ccccc1)c[n+]2-c1cccc(C(F)(F)F)c1 (stereo not drawn),inactive

row,Structure (SMILES),Potency
1,CCN1CCN(C(c2ccc(C(F)(F)F)cc2)c2ccc3cccnc3c2O)CC1 (stereo not drawn),inactive
2,O=C(CCCCCn1c(=S)[nH]c2ccc(N3CCOCC3)cc2c1=O)NCc1ccccc1,inactive
3,CC(=O)Oc1ccc2ccc(=O)oc2c1,inactive
4,CCC(C)Nc1ccc(NC(C)CC)cc1 (stereo not drawn),31.6 µM (active)
5,O=C1CCCCC/C1=N/Nc1ccc(OCc2ccccc2)cc1,inactive
6,CC(=O)N1CCc2c(sc3c2c(=O)n(-c2ccccc2Cl)c(=O)n3Cc2cccc(C)c2)C1,35.5 µM (active)
7,NC(=O)c1nc(-c2ccccc2)c(-c2ccccc2)nc1O,inactive
8,O=C1C=C(C#Cc2ccc(Oc3ccccc3)cc2)C[C@@H](c2ccc(F)cc2)C1,28.2 µM (active)
9,Cc1cc(C(=O)c2ccc(Cl)cc2)c(NC(=O)CCl)s1,39.8 µM (active)
10,Nc1nc(Cl)cc(=O)n1Cc1ccc(Cl)cc1,inactive
11,Cc1nc2c(sc(=S)n2Cc2ccco2)c(=O)n1CC(=O)Nc1ccc(F)cc1,39.8 µM (active)
12,O=C(O)c1ccc(S(=O)(=O)N2CCC(NC(=O)C3CCCCC3)CC2)cc1,inactive
13,COc1ccc(-c2c(C)c3ccc(O)c(CN4CCCC(C)C4)c3oc2=O)cc1OC (stereo not drawn),inactive
14,COc1ccc(NC(=O)Cc2nnc(SCC(=O)NC3=NCCS3)n2C)cc1,inactive
15,Cc1cs/c(=N\c2cccnc2)n1Cc1ccco1,inactive
16,CCCOC(=O)c1ccc(Oc2c(C)n[nH]c2-c2ccc(OCC)cc2O)cc1,31.6 µM (active)
17,COc1ccc(CCNC(=O)c2ccc3c(Cl)c4c(nc3c2)CCCC4)cc1OC,31.6 µM (active)
18,CCC(=O)Nc1c(OC(=O)CC)ccc2c(C)cc(=O)oc12,inactive
19,C=CCS(=O)(=O)c1nc2ccccc2s1,35.5 µM (active)
20,COc1ccccc1/C=C/c1nc(C#N)c(N(C)C)o1,inactive
21,CC(NC(=O)C12CC3CC(CC(C3)C1)C2)C(=O)N/N=C/C1=C(N2CCOCC2)C(=C\c2ccccc2)/CC1 (stereo not drawn),inactive
22,CCOc1cc(C2NN=C(c3ccc(C)cc3)S2)ccc1O (stereo not drawn),inactive

# — ChEMBL document CHEMBL1201862, “PubChem BioAssay data set” (2004)
